Data published in PubChem BioAssay AID2013 (Sanford-Burnham Center for Chemical Genomics, 2009).
Out of some 290,000 compounds screened, about 370 (0.13%) were called active.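 How the source made its calls: active means spots per cell inhibited over 60%, with over 100 cells counted and total cytoplasm intensity under 500,000; inconclusive means wells with under 100 cells, flagged as likely toxic; inactive means the rest.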 The list comes from a sample in which actives are over-represented; it also holds similar structures and randomly drawn compounds. Potency and affinity values are given separately.

Molecular target: G-protein coupled receptor 55 (Homo sapiens) (UniProt Q9Y2T6)
Test: GPR55 antagonists blocking LPI-driven arrestin recruitment, primary screen, imaging, U2OS, beta-arrestin-GFP, LPI agonist (AID 2013);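 further: U2OS cells stably carrying GPR55 and arrestin-GFP stimulated by 5 µM LPI near EC80; imaged beta-arrestin-GFP aggregate spots per cell after agonist stimulation; plate controls were LPI-stimulated DMSO wells for no effect and DMSO wells without LPI for full effect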
Details: U2OS GPR55 beta-arrestin-GFP translocation imaging, LPI antagonism; at 10 µM; hits give high values

G-protein coupled receptor 55 (Homo sapiens), sequence (Q9Y2T6 whole entry, looked up): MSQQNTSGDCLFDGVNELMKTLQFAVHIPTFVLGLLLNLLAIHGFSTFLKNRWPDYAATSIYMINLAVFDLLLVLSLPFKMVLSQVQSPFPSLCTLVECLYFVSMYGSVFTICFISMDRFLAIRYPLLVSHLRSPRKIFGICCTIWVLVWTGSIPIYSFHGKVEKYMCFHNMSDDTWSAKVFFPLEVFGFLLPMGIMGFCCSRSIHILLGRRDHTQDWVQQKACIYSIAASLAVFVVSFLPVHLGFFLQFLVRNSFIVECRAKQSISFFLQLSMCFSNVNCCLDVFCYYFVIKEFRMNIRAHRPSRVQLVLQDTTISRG

Row | SMILES | inhibition
1 | CCc1nnc(NS(=O)(=O)c2ccc(NC(=S)NC(=O)/C=C/c3ccc(OC)cc3)cc2)s1 | 10.6% (inactive)
2 | COc1ccc(S(=O)(=O)N2CCCOC2CNC(=O)C(=O)NCc2ccccc2F)cc1C (stereo not given) | 22% (inactive)
3 | CC1=CC(c2ccc(Cl)cc2)n2nc(NC(=O)c3ccccc3)nc2N1 (stereo not given) | 5.1% (inactive)
4 | CC(C)NC(=O)CN(CCc1ccccc1)S(C)(=O)=O | 18.2% (inactive)
5 | Cc1cc(N)n2nc(C)c(-c3ccccc3)c2n1 | -2.4% (inactive)
6 | CCOc1ccc(NCc2cc3c(C(C)(C)C)nn(-c4ccccc4)c3[nH]c2=O)cc1 | 19.3% (inactive)
7 | Cc1nc(SCC(=O)c2cc3ccccc3oc2=O)c(C#N)c(-c2ccccc2)c1C(=O)Nc1ccccc1 | 3.8% (inactive)
8 | Cc1cc(NC(=O)C2C3C(=O)N(Cc4ccc(Cl)cc4)C(C(=O)NC4CCCCC4)C34C=CC2(C)O4)no1 (stereo not given) | 9.6% (inactive)
9 | COc1ccc(C2c3ccc(O)cc3Oc3ncn(CCN4CCOCC4)c(=N)c32)cc1 (stereo not given) | 18.9% (inactive)
10 | COC(=O)c1ccc(N(CC(=O)NC2CCCCC2)C(=O)CNC(=O)c2ccco2)cc1 | -3.6% (inactive)
11 | O=C(COc1ccc(Cl)cc1Cl)Nc1ccc(S(=O)(=O)NC2=NCCCCC2)cc1 | 3.6% (inactive)
12 | Cc1ccc(S(C)(=O)=NS(=O)(=O)c2cccc3nsnc23)cc1 (stereo not given) | 5% (inactive)
13 | O=C(NC(=S)NCCC1=CCCCC1)c1ccccc1Br | 74.9% (active)
14 | CCCCC(NC(C)=O)c1nc2ccccc2n1CCCC (stereo not given) | 7.3% (inactive)
15 | Cc1[nH]nc(SCC(=O)N2CCCCC2)c1[N+](=O)[O-] | -23.3% (inactive)
16 | CS(=O)(=O)N(CC(O)CON=C1c2ccccc2-c2ccccc21)c1ccc(F)cc1 (stereo not given) | 4.1% (inactive)
17 | O=C(NCc1ccco1)C(=O)NCC1OCCN1C(=O)c1ccc(Cl)cc1 (stereo not given) | 2.4% (inactive)
18 | N=c1n(CC(=O)c2ccc([N+](=O)[O-])cc2)c2ccccc2n1Cc1ccccc1 | 64.5% (active)
19 | CN(C)/C=N/c1nc2nccc(-c3ccccc3)n2n1 | -4.1% (inactive)
20 | CC1=C(C(=O)OCc2ccccc2)C(c2ccc3ccccc3c2)NC(=O)N1CCCC(=O)O (stereo not given) | 1.7% (inactive)

Row | SMILES | inhibition
21 | COc1ccc(NS(=O)(=O)c2ccc3nc(COc4ccc5ccccc5c4)[nH]c3c2)cc1 | 20.6% (inactive)
22 | COc1cc(NC(=O)c2cnn3c(C(F)F)cc(C4CC4)nc23)c(OC)cc1Cl | 14.7% (inactive)
23 | CC(=O)N1CCOc2ccc(S(=O)(=O)Nc3ccc(Cl)cn3)cc21 | -3.3% (inactive)
24 | CC(=O)N1CCN(c2ccc(NC(=O)c3ccc(F)cc3)cc2)CC1 | 4.7% (inactive)
25 | CC(=O)N1CCOc2ccc(S(=O)(=O)N3CCC(C)CC3)cc21 | 7.2% (inactive)
26 | COc1cc(CNCCO)cc(Cl)c1OCc1ccc(Cl)cc1Cl | 83.3% (active)
27 | O=C(N/C=C/c1ccc(Cl)cc1)NCc1ccc(Cl)cc1 | 9% (inactive)
28 | Nc1c(S(=O)(=O)O)cc(NC(=O)c2ccccc2)c2c1C(=O)c1ccccc1C2=O | 0.8% (inactive)
29 | O=[N+]([O-])CC(=Nc1ccc(F)cc1)N/N=C\c1oc(O)c2ccccc12 | 15.6% (inactive)
30 | CN(C(=O)c1ccccc1OCc1ccc(Cl)cc1)c1ccccc1 | 4.2% (inactive)
31 | O=C(O)c1cc(NS(=O)(=O)c2ccc(N3CCCCC3)c([N+](=O)[O-])c2)cc(C(=O)O)c1 | 5% (inactive)
32 | O=C1CC(NC(=O)c2ccc(Cl)cc2)C(=O)N1 (stereo not given) | 8% (inactive)
33 | Cc1cccc(NC(=S)N2CCC(NC(=O)c3ccco3)CC2)c1 | 7.3% (inactive)
34 | O=C(CNC(=S)N(Cc1ccc(F)cc1)C1CCCCC1)NCCN1CCOCC1 | 12.3% (inactive)
35 | N#C/C(=C\c1ccc(N2CCOCC2)o1)C(=O)N1CCOCC1 | 100% (active)
36 | CCOC(=O)c1sc2nc(N3CCOCC3)c3c(c2c1N)CC(C)(C)N(C)C3 | -4.1% (inactive)
37 | COc1ccc(Cl)cc1S(=O)(=O)n1ccnc1 | 4.2% (inactive)
38 | COC(=O)c1cccc(NC(=O)CSc2nc3cccnc3n2C)c1 | 16.9% (inactive)
39 | Cc1nc2ccc(S(=O)(=O)N3CCCCC3)cc2s1 | -5.9% (inactive)
40 | CC(c1ccccc1C(O)c1ccccc1)N(C)C (stereo not given) | 28.9% (inactive)

Row | SMILES | inhibition
41 | COc1ccc(CN(CCC#N)C(=S)NC(=O)c2ccccc2)cc1 | 21.1% (inactive)
42 | COc1ccc(NC(=S)N(CCCN2CCOCC2)Cc2ccccn2)cc1 | -18.2% (inactive)
43 | CCOC(=O)c1ccc(NC(=O)c2ccc3c(c2)C(=O)N(Cc2cccnc2)C3=O)cc1 | -16.9% (inactive)
44 | O=C(O)c1cc2c(cc1NC(=O)c1ccccc1OC(F)F)OCCCO2 | -0.6% (inactive)
45 | Cc1ccc(-c2nn(-c3ccccc3)c3[nH]c(=O)c(CNCc4ccccc4)cc23)cc1 | 11.1% (inactive)
46 | CCc1nnc(NS(=O)(=O)c2ccc(NC(=O)/C=C/c3ccc(F)cc3)cc2)s1 | 1.5% (inactive)
47 | CC(=O)/C=C1\N(C)c2ccc(C)cc2C1(C)C | 9.7% (inactive)
48 | Cc1nnc(-c2cccc(Br)c2)c2cn(-c3cccc(Br)c3)nc12 | 1.6% (inactive)
49 | NC(=O)c1cc(-c2ccccc2)nc(N2CCCCCC2)n1 | -8.5% (inactive)
50 | CCn1cnc2c1c(=O)n(Cc1ccc(C(=O)OC)cc1)c(=O)n2Cc1ccccc1 | 6% (inactive)
51 | COc1cc(C(=O)NCC(=O)OCC(=O)c2ccc[nH]2)cc(OC)c1OC | -22.9% (inactive)
52 | COc1ccc2[nH]c(=O)c(COC(=O)c3ccco3)cc2c1 | -0.6% (inactive)
53 | CCOC(=O)C1=C(C(F)(F)F)Nc2ncnn2C1c1cccc(OC)c1OC (stereo not given) | 13.1% (inactive)
54 | COc1ccc2[nH]cc(C(O)CN3CCC(C(N)=O)CC3)c2c1 (stereo not given) | 28.7% (inactive)
55 | c1ccc2c(-c3ccncc3)c[nH]c2c1 | -22.9% (inactive)
56 | O=[N+]([O-])c1ccc(N/N=C2\CC3CC=CC23)cc1 (stereo not given) | -7.7% (inactive)
57 | COC(=O)C1=C(C)N(CC2CC2)C(=NCc2cc(OC)c(OC)c(OC)c2)N[C@H]1c1ccccc1 | -3% (inactive)
58 | COc1ccc(CS(=O)(=O)/C(Cl)=C(/Cl)C(=O)Nc2ccc(OC)nc2)cc1 | 2% (inactive)
59 | COc1ccc(NC(=O)CN2CCN(C3c4ccccc4-c4ccccc43)CC2)cc1 | 9.6% (inactive)
60 | CC(c1ccc(F)cc1)n1cc(C(=O)NCc2ccccn2)nn1 (stereo not given) | -1.6% (inactive)
